Measurements taken from PubChem BioAssay (Tox21).
Records with an inconclusive call do not appear. The source made the active and inactive calls. Unless noted, calls follow the shape of the dose curve; as a rule, active = well fitted curve in the direction sought with a large enough effect in the repeat runs; inconclusive = weak or mixed curves; inactive = no such curve, though single readings can be large; an effect the other way counts as inactive or inconclusive.

How the values were obtained:
[1] = biological target: Thyrotropin receptor (Homo sapiens) (UniProt P16473); assay: qHTS assay to identify small molecule agonists of the thyroid stimulating hormone receptor (TSHR) signaling pathway (AID 1224843; calls by dose curve; also: nearly all actives have a fitted effect of over 45% in size)
Chain of Thyrotropin receptor (Homo sapiens) (P16473 whole entry, looked up): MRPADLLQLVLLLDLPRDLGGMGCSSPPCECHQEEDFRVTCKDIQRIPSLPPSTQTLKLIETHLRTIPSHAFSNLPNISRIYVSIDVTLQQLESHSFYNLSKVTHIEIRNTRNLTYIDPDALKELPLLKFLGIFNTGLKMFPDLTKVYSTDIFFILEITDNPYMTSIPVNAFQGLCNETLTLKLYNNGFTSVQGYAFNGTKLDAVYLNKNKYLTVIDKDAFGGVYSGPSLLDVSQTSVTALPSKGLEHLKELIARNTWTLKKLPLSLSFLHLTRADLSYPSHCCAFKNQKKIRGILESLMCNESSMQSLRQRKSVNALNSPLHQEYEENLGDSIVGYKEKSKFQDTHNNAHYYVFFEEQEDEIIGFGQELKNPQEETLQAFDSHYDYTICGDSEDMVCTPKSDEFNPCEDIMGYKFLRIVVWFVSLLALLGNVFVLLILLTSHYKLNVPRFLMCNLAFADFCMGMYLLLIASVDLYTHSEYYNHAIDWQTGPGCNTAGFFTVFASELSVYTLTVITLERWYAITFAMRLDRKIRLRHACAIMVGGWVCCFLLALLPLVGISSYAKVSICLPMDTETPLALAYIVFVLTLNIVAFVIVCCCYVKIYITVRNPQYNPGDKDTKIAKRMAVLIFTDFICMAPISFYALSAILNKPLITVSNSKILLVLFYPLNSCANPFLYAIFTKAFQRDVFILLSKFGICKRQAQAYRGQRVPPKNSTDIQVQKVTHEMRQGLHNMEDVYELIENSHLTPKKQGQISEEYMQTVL
How it was run: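 Agonist activity read as cAMP rise via d2/cryptate HTRF competition, 1 h room-temperature detection, in HEK293 cells expressing TSHR. Fifteen-point titrations, each run in triplicate, with a 30 min room-temperature incubation beforehand.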

[2] = qHTS assay to identify small molecule agonists of H2AX (AID 1224845; active = well fitted activation curve with a large enough effect in the signal ratio in the repeat runs, not every such curve was filed as active; the % refers to the signal ratio)
How it was run: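 Phospho-H2AX Ser139 measured by HTRF (ex 320 nm; em 665 and 620 nm) after 24 hr antibody incubation. Compounds, 15 concentrations, 0.76% DMSO, were applied to CHO-K1 cells for 3hr at 37C before lysis.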

[3] = qHTS assay to identify small molecule agonists of the hypoxia (HIF-1) signaling pathway (AID 1224846; active = well fitted activation curve with a large enough effect in the signal ratio in the repeat runs, not every such curve was filed as active; the % refers to the signal ratio)
How it was run: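 ME-180 HRE-bla reporter cells; compounds in DMSO, 17 h at 37C; read-out beta-lactamase via CCF4-AM FRET.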

[4] = qHTS assay to identify small molecule agonists of H2AX - cell viability counter screen (AID 1224847; calls by dose curve;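 also: wild-type CHO-K1 cells; top concentration of the series differs between compounds; nearly all actives have a fitted effect of over 30% in size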)
How it was run: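 After overnight plating of 1000 CHO-K1 cells per well, a 15-concentration compound series was applied for 3 hr at 37C. Luminescence from CellTiter-Glo, read following 30 min at room temperature, reflected cell viability.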

[5] = qHTS assay to identify small molecule antagonists of the estrogen related receptor (ERR) signaling pathway from Tox21 library (AID 1224848); also: nearly all actives have a fitted effect of over 50% in size
How it was run: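 Luciferase luminescence (ONE-Glo, 30 min room temperature) was the read-out. Cells of the NTP-supplied ERR line, 2,000 per well, were given 6 h at 37 C before compound addition in DMSO and 18 h exposure at 37 C.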

[6] = qHTS assay to identify small molecule agonists of the estrogen related receptor (ERR) signaling pathway from Tox21 library (AID 1224849; calls by dose curve; also: nearly all actives have a fitted effect of over 15% in size); settings: ERR reporter cell line, ONE-Glo luciferase, 18 h; at 92.4 µM (top of the series) unless noted
How it was run: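 Luciferase activity in ERR pathway reporter cells served as the agonist readout; exposure lasted 18 h at 37 C, with ONE-Glo detection after 30 min at room temperature.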

[7] = qHTS RealTime-Glo MT Cell Viability Assay in HepG2 cells - 24 hour (AID 1224867); also: nearly all actives have a fitted effect of over 50% in size
How it was run: (§1)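 HepG2 cells were seeded at 600 cells/well together with NanoLuc luciferase and a cell-permeant prosubstrate, preincubated 5 h at 37 C/5% CO2, then pin-dosed with compounds in DMSO. Nonlytic luminescence from viable cells was read at each time point.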

[8] = qHTS RealTime-Glo MT Cell Viability Assay in HepG2 cells - 40 hour (AID 1224870); also: nearly all actives have a fitted effect of over 50% in size
How it was run: (§2)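 Real-time viability: cells seeded at 600 per well together with NanoLuc and cell-permeant prosubstrate, compounds added after 5 h incubation. Luminescence tracked at 0, 8, 16, 24, 32 and 40 h of exposure.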

[9] = A CellTox Green Cytotoxicity Assay to monitor cytotoxicity in HEK293 cells - 40 hour (AID 1224871); also: nearly all actives have a fitted effect of over 45% in size
How it was run: (§3)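 Real-time, in one plate: 600 HEK293 cells/well with dead-cell DNA dye, pinned compound after 5 h, 37 C incubation over 40 h; viable cells give no appreciable fluorescence.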

[10] = qHTS RealTime-Glo MT Cell Viability Assay in HEK293 cells - 16 hour (AID 1224872); also: top concentration of the series differs between compounds; nearly all actives have a fitted effect of over 50% in size
How it was run: (§4)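 HEK293 cells were seeded at 600 cells/well together with NanoLuc luciferase and cell-permeant prosubstrate, preincubated 5 h at 37 C/5% CO2, then given compound in DMSO by pintool. Luminescence from viable-cell prosubstrate reduction was read repeatedly over 40 h.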

[11] = qHTS RealTime-Glo MT Cell Viability Assay in HepG2 cells - 8 hour (AID 1224873); also: nearly all actives have a fitted effect of over 55% in size
How it was run: as §2

[12] = qHTS RealTime-Glo MT Cell Viability Assay in HEK293 cells - 40 hour (AID 1224874); settings: RealTime-Glo luminescence; max response: active compounds read low; also: nearly all actives have a fitted effect of over 50% in size
How it was run: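 Kinetic, non-lysing viability readout. Seed HEK293 (600/well) with reagent, incubate 5 h at 37 C/5% CO2, pin 23 nL compound in DMSO, incubate at 37 C, read luminescence at 0, 8, 16, 24, 32, 40 h.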

[13] = A CellTox Green Cytotoxicity Assay to monitor cytotoxicity in HEK293 cells - 24 hour (AID 1224875); also: nearly all actives have a fitted effect of over 45% in size
How it was run: as §3

[14] = A CellTox Green Cytotoxicity Assay to monitor cytotoxicity in HepG2 cells - 16 hour (AID 1224876); also: nearly all actives have a fitted effect of over 45% in size
How it was run: (§5)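 Cytotoxicity was tracked as dead-cell DNA fluorescence in HepG2 cells treated with test compounds at 37 C; each time-point value comes from one kinetic series spanning 0, 8, 16, 24, 32 and 40 h.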

[15] = qHTS RealTime-Glo MT Cell Viability Assay in HepG2 cells - 32 hour (AID 1224877); also: nearly all actives have a fitted effect of over 55% in size
How it was run: as §1

[16] = qHTS assay to identify small molecule agonists of the hypoxia (HIF-1) signaling pathway - cell viability counter screen (AID 1224844; calls by dose curve; also: nearly all actives have a fitted effect of over 50% in size)
How it was run: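 In this counter screen, HRE-bla ME-180 cell viability after 17 hrs of compound exposure at 37C was read by CellTiter-Glo luminescence, multiplexed with the beta-lactamase reporter measurement.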

[17] = qHTS RealTime-Glo MT Cell Viability Assay in HEK293 cells - 32 hour (AID 1224868)
How it was run: as §4

[18] = A CellTox Green Cytotoxicity Assay to monitor cytotoxicity in HEK293 cells - 0 hour (AID 1224869); also: nearly all actives have a fitted effect of over 50% in size
How it was run: as §3

[19] = A CellTox Green Cytotoxicity Assay to monitor cytotoxicity in HepG2 cells - 24 hour (AID 1224878); also: nearly all actives have a fitted effect of over 45% in size
How it was run: as §5

[20] = A CellTox Green Cytotoxicity Assay to monitor cytotoxicity in HepG2 cells - 40 hour (AID 1224879); also: nearly all actives have a fitted effect of over 40% in size
How it was run: as §5
% is scaled to controls: 0 for no effect and ±100 for the full control effect.

CCCCc1ccc2cccc(S(=O)(=O)O)c2c1
inactive: outcome [1] | outcome [2] | outcome [3] | Potency [4] | Potency [5] | activity change, positive = activation [6] -0.296% | outcome [7] | Potency [8] | Potency [9] | Potency [10] | outcome [11] | max response [12] 3.37% | Potency [13] | Potency [14] | Potency [15]

COc1ccc(N=[N+]([O-])c2ccc(OC)cc2)cc1
inactive: outcome [1] | Potency [16] | outcome [3] | outcome [7] | Potency [17] | Potency [18] | Potency [8] | Potency [9] | outcome [11] | Potency [13] | Potency [14] | Potency [15] | Potency [19] | Potency [20]

CCn1cc(C(=O)O)c(=O)c2cc(F)c(N3CCN(C)CC3)cc21
inactive: activation [1] -0.535% [at 19 µM] | activity change, negative = cytotoxicity [16] -1.72% [at 15.8 µM] | activity change, negative = cytotoxicity [4] -2.01% [at 31.6 µM] | activity change, negative = cytotoxicity [7] 0.0471% [at 15.8 µM] | activity change, negative = cytotoxic [17] 4.88% [at 15.8 µM] | activity change, negative = cytotoxic [8] 1.6% [at 15.8 µM] | cytotoxicity increase [9] -12.2% [at 15.8 µM] | activity change, negative = cytotoxicity [10] 4.51% [at 15.8 µM] | viability change, negative = cytotoxic [11] 2.21% [at 15.8 µM] | max response [12] -1.49% | activity change [13] -4.84% [at 15.8 µM, active compounds read high] | cytotoxicity increase [14] -8.46% [at 15.8 µM] | activity change, negative = cytotoxic [15] 1.05% [at 15.8 µM] | cytotoxicity [19] -13.3% [at 15.8 µM] | cytotoxicity increase [20] -14.4% [at 15.8 µM]

CC(C)=CC(=O)O
inactive: outcome [1] | outcome [2] | outcome [3] | Potency [4] | outcome [7] | Potency [17] | Potency [18] | Potency [8] | Potency [9] | Potency [10] | max response [12] 10.8% | Potency [14] | Potency [15] | Potency [19] | Potency [20]

CCCC=O
inactive: outcome [1] | outcome [2] | outcome [3] | Potency [4] | Potency [5] | activity change, positive = activation [6] 0.262% | outcome [7] | Potency [17] | Potency [8] | Potency [9] | Potency [10] | outcome [11] | max response [12] 6.1% | Potency [13] | Potency [14] | Potency [15] | Potency [19] | Potency [20]

NC(=O)CCCCC1CCSS1 (stereo not given)
inactive: outcome [1] | Potency [16] | Potency [4] | outcome [7] | Potency [18] | Potency [8] | Potency [9] | max response [12] 4.59% | Potency [13] | Potency [15] | Potency [19] | Potency [20]

CCN1CCCC(OC(=O)C(c2ccccc2)c2ccccc2)C1 (stereo not given)
inactive: outcome [1] | Potency [16] | Potency [4] | outcome [7] | Potency [17] | Potency [8] | Potency [9] | Potency [10] | outcome [11] | max response [12] 14.8% | Potency [13] | Potency [14] | Potency [15] | Potency [19] | Potency [20]

C=CCSCC1Nc2cc(Cl)c(S(N)(=O)=O)cc2S(=O)(=O)N1 (stereo not given)
inactive: outcome [1] | Potency [16] | outcome [3] | Potency [4] | outcome [7] | Potency [17] | Potency [18] | Potency [8] | Potency [9] | Potency [10] | outcome [11] | max response [12] 10.2% | Potency [14] | Potency [15] | Potency [19] | Potency [20]

C=C(C)[C@@H]1CCC2=CC(=O)C[C@@H](C)[C@]2(C)C1
inactive: outcome [1] | outcome [2] | outcome [3] | Potency [4] | Potency [5] | activity change, positive = activation [6] -3.73% | outcome [7] | Potency [17] | Potency [18] | Potency [9] | Potency [10] | outcome [11] | max response [12] 3.58% | Potency [13] | Potency [15]

CCc1cc(S(=O)(=O)O)c2cc(C(C)C)cccc1-2
inactive: outcome [1] | Potency [16] | outcome [3] | Potency [4] | outcome [7] | Potency [17] | Potency [18] | Potency [8] | Potency [9] | Potency [10] | outcome [11] | max response [12] 7.39% | Potency [13] | Potency [14] | Potency [15] | Potency [19] | Potency [20]

Nc1ccc2cc(S(=O)(=O)O)ccc2c1
inactive: outcome [1] | Potency [16] | outcome [3] | Potency [4] | outcome [7] | Potency [17] | Potency [18] | Potency [8] | Potency [9] | Potency [10] | outcome [11] | max response [12] -14% | Potency [13] | Potency [14] | Potency [19] | Potency [20]

CCCCCCCCC=O
inactive: outcome [1] | outcome [2] | outcome [3] | Potency [4] | Potency [5] | activity change, positive = activation [6] -1.48% | outcome [7] | Potency [17] | Potency [18] | Potency [8] | Potency [9] | Potency [10] | max response [12] -0.417% | Potency [13] | Potency [15]

COC(=O)CCCCCCCCC(=O)OC
inactive: outcome [1] | Potency [16] | Potency [4] | Potency [5] | activity change, positive = activation [6] 0.842% | outcome [7] | Potency [17] | Potency [18] | Potency [9] | Potency [10] | max response [12] 2.88% | Potency [13] | Potency [14] | Potency [15] | Potency [19] | Potency [20]

CC(C)(O)Cc1ccccc1
inactive: outcome [1] | outcome [2] | outcome [3] | Potency [4] | Potency [5] | activity change, positive = activation [6] -2.35% | outcome [7] | Potency [18] | Potency [8] | Potency [9] | Potency [10] | outcome [11] | Potency [13] | Potency [14] | Potency [15] | Potency [19] | Potency [20]

CC(C)N1C(=O)c2ccccc2C1=O
inactive: outcome [1] | Potency [16] | Potency [4] | outcome [7] | Potency [17] | Potency [18] | Potency [8] | Potency [9] | outcome [11] | max response [12] 4.79% | Potency [14] | Potency [15] | Potency [19] | Potency [20]
